Source: the supplement of paper PMC11732987, “Enantioselective OTUD7B fragment discovery through chemoproteomics screening and high-throughput optimisation” (Communications Chemistry, 2025)

Assays:
Assay in all cases: log2 ratio of Biotin-Ahx-Ub-VS probe labelling (fragment/DMSO); higher = less target engagement (more negative = stronger competition), active = hit call of the paper (q ≤ 0.05, log2 ratio ≤ -1)
Conditions in all cases: compound concentration: 200 uM; treatment time: 3 h
USP42 = target: T1, USP42 (UniProt Q9H9J4)
T1 sequence (whole entry): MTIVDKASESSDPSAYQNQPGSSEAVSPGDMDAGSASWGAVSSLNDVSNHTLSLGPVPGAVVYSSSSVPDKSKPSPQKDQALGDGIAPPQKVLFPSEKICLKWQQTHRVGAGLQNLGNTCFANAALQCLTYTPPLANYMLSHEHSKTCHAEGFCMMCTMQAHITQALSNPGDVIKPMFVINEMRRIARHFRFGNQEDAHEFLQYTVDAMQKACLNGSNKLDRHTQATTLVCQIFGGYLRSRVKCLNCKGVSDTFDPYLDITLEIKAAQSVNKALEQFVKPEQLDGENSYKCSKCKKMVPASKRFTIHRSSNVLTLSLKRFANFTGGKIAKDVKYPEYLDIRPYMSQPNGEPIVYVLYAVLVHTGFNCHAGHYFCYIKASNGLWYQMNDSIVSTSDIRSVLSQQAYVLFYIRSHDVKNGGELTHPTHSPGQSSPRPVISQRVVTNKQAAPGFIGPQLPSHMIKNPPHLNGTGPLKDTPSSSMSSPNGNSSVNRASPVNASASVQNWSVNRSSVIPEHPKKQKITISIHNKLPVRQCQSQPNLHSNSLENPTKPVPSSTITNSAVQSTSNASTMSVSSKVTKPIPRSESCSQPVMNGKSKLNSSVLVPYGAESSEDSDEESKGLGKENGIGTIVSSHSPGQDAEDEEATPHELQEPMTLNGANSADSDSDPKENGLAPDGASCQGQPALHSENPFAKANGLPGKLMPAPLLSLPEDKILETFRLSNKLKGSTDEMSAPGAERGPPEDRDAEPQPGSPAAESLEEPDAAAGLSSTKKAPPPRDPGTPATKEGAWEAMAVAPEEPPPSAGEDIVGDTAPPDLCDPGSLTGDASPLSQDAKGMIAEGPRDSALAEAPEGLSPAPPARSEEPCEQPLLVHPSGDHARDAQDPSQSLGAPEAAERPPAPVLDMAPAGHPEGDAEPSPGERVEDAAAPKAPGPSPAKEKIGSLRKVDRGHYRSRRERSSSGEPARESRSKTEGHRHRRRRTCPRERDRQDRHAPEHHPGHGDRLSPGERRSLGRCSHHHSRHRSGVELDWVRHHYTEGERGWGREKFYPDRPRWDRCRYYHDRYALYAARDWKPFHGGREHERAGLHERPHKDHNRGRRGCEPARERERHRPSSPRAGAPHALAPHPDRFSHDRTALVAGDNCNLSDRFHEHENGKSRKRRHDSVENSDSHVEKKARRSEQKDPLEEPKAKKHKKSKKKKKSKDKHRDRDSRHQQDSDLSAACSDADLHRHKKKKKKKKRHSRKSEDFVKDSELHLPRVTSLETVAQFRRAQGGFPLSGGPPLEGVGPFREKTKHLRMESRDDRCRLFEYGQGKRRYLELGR
Summary of the method: (§1)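 HEK293T lysate, 495 µg per sample in Tris/CHAPS/IGEPAL buffer with protease inhibitors, was treated in triplicate with fragment at 200 µM or vehicle for 3 h and then with Biotin-Ahx-Ub-VS at 0.5 µM final for 1 h. Labelled DUBs were NeutrAvidin-enriched, digested with LysC and trypsin, and run by diaPASEF LC-MS/MS. Spectronaut label-free quantities were global-median-normalised, and values are average log2 fragment/vehicle ratios by unpaired t-test on proteins with ≥2 unique peptides.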

USP46 = USP46 (UniProt P62068)
USP46, sequence (P62068 whole entry): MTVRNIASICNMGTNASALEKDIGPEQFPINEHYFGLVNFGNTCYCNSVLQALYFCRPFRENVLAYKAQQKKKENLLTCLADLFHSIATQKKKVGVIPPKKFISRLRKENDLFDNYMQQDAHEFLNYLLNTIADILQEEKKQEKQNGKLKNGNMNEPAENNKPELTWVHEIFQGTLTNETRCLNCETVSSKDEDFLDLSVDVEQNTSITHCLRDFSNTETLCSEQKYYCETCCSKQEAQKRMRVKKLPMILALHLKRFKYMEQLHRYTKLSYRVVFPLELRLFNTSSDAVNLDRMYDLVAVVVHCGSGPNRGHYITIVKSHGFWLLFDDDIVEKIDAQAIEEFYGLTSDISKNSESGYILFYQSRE
Summary of the method: as §1

USP47 = target: T2, USP47 (UniProt Q96K76)
T2 sequence (whole entry): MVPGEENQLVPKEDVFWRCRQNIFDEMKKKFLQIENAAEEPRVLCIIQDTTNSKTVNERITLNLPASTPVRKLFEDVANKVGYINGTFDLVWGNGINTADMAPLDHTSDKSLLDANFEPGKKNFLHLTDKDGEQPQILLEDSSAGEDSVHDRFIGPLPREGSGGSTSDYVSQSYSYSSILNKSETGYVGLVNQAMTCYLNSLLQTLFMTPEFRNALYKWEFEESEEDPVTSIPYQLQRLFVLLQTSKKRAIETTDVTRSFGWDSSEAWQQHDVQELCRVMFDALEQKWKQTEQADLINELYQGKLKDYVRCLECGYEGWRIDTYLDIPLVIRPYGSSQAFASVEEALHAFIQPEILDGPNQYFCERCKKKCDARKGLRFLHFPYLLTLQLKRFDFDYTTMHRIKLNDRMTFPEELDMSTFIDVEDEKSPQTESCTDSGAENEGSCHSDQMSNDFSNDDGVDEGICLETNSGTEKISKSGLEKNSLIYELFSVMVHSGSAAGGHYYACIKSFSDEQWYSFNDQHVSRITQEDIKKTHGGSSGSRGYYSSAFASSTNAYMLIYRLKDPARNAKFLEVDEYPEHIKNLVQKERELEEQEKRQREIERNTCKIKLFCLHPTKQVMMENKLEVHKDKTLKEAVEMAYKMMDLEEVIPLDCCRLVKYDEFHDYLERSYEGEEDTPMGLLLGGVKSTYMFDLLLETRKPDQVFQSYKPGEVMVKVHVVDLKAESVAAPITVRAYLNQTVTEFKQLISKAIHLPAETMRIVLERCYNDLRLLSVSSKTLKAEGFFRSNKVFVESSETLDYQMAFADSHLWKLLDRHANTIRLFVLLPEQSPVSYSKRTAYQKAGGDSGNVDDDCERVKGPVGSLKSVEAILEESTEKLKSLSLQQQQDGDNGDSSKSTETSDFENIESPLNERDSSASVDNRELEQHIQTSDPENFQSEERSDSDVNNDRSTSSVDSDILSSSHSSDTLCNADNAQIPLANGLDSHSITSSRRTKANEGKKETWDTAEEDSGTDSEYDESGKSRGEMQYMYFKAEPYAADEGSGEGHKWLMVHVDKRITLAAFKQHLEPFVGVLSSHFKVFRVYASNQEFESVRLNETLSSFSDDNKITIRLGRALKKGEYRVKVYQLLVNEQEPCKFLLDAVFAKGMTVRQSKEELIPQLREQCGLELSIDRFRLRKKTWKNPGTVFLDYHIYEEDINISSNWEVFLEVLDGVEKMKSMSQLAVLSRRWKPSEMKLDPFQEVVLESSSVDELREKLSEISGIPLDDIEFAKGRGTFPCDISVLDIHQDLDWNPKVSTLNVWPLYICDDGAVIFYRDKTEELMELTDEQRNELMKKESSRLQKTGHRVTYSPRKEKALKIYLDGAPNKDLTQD
Summary of the method: as §1

USP48 = target: T3, USP48 (UniProt Q86UV5)
T3 sequence (whole entry): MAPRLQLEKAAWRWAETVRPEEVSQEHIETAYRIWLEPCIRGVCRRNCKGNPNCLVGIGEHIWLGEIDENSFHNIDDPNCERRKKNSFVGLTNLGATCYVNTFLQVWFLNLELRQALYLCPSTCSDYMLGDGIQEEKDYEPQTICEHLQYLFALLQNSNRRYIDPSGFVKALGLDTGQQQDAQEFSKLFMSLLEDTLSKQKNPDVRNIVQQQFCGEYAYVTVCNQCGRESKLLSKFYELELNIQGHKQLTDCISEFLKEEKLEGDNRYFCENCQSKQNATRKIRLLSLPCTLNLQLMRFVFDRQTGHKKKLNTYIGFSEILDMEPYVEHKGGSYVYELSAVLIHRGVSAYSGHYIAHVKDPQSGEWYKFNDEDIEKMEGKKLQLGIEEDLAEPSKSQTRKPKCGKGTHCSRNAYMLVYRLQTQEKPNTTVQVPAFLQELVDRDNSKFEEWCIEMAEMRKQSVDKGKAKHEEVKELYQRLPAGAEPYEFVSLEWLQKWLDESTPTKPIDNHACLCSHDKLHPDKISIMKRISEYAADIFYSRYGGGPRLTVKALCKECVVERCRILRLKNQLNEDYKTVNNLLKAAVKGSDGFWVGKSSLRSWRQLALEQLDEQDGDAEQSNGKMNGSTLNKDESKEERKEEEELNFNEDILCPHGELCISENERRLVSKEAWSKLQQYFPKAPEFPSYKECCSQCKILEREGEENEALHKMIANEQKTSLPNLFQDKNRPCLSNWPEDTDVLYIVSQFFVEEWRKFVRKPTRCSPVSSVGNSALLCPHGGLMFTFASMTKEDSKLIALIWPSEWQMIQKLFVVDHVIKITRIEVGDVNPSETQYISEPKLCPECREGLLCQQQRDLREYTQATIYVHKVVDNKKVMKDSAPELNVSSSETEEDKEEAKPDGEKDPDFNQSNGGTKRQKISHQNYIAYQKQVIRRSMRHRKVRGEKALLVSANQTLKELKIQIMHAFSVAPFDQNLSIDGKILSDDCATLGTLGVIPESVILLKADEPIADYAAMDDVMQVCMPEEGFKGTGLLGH
Summary of the method: as §1

USP5 = target: T4, USP5 (UniProt P45974)
T4 sequence (whole entry): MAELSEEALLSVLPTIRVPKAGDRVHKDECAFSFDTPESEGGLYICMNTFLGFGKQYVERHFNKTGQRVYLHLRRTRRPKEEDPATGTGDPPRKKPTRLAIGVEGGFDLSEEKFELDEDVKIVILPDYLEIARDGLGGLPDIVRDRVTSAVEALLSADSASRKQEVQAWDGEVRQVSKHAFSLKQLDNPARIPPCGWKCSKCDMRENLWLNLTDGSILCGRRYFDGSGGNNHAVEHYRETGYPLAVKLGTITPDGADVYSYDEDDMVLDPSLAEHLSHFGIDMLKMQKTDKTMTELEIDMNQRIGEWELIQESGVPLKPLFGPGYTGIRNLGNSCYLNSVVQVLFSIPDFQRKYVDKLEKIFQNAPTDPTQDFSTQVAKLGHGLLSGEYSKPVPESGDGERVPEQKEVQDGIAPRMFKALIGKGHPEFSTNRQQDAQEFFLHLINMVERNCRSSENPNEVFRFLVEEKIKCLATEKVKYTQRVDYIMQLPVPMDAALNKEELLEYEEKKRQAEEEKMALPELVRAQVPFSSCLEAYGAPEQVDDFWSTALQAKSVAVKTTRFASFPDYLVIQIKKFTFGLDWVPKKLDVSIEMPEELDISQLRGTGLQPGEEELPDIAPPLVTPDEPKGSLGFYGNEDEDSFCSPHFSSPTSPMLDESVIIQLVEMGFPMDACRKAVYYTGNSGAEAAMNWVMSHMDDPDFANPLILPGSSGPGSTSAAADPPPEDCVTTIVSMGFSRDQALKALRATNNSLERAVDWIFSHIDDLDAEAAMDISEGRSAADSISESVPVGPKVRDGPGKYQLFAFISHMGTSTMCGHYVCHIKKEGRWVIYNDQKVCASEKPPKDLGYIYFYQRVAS
Summary of the method: as §1

USP54 = USP54 (UniProt Q70EL1)
USP54, sequence (Q70EL1 whole entry): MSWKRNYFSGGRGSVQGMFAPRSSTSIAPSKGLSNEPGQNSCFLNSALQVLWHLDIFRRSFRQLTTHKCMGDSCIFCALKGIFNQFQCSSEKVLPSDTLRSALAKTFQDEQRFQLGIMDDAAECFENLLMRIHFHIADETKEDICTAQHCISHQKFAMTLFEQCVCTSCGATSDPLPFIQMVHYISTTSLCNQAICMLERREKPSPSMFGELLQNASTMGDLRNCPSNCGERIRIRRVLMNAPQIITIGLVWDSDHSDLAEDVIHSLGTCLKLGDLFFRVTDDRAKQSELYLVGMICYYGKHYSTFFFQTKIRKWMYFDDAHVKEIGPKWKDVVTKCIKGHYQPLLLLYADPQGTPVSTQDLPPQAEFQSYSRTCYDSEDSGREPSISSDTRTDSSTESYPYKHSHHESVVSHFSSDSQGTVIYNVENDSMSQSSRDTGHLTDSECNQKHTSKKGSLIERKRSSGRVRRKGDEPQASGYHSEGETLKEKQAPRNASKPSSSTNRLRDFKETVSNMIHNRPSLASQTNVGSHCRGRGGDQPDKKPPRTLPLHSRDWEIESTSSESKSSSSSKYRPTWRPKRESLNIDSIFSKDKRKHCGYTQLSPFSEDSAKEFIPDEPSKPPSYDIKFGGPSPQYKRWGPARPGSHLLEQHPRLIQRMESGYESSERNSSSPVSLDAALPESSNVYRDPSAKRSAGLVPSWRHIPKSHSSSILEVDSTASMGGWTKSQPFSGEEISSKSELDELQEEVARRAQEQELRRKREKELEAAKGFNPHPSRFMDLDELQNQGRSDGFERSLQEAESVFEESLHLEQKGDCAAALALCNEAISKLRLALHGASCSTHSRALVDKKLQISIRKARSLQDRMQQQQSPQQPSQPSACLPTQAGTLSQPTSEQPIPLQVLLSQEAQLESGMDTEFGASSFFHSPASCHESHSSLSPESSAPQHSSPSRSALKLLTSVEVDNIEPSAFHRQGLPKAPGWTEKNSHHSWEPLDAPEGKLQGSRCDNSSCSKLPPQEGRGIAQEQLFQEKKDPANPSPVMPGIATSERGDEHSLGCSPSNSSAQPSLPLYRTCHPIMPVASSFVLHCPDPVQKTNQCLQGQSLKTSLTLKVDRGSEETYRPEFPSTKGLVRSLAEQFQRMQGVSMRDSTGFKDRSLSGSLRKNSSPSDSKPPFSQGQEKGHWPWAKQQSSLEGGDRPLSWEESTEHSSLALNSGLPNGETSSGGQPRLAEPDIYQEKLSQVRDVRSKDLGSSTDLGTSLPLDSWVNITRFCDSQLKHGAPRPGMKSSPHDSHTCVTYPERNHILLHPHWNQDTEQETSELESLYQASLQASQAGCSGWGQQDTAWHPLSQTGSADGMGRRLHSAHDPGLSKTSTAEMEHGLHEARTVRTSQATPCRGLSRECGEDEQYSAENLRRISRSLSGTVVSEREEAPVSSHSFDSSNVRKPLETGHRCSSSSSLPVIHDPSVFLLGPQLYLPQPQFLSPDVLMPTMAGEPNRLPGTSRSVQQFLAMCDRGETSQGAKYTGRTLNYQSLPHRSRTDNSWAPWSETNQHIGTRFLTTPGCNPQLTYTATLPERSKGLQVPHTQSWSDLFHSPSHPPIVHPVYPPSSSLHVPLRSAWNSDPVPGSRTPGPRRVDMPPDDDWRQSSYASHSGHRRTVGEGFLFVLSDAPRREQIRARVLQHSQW
Summary of the method: as §1

USP7 = USP7 (UniProt Q93009)
USP7, sequence (Q93009 whole entry, looked up): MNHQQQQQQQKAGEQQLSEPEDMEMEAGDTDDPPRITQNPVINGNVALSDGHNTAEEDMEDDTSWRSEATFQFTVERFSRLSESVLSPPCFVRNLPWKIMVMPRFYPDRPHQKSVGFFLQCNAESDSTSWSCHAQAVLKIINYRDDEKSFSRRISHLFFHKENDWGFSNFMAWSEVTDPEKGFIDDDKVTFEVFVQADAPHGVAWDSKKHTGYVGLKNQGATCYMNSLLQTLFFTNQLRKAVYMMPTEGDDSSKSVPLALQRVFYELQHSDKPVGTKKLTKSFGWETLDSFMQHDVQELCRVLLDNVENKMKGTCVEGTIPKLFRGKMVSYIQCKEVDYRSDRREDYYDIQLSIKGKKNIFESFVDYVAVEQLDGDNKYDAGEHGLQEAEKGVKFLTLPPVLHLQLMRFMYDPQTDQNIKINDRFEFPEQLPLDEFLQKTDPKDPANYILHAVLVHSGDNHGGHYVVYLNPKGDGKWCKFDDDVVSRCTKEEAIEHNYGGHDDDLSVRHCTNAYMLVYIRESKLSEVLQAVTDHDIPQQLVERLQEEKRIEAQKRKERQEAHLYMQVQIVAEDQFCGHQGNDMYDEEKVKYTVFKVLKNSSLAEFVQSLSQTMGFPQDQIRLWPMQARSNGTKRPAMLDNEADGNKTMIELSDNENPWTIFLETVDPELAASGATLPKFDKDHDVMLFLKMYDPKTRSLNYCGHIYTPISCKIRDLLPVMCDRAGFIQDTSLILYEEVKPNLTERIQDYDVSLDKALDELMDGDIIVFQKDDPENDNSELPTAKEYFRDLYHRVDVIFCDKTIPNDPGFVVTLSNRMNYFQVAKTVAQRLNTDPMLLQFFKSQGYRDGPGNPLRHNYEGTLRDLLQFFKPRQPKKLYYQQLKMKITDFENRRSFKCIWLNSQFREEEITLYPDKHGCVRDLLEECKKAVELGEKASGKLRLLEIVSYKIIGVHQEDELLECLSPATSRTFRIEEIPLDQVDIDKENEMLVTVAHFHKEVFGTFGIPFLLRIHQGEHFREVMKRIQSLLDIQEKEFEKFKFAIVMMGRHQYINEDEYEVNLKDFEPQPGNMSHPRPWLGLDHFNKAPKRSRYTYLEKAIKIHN
Summary of the method: as §1

USP8 = target: T5, USP8 (UniProt P40818)
T5 sequence (whole entry): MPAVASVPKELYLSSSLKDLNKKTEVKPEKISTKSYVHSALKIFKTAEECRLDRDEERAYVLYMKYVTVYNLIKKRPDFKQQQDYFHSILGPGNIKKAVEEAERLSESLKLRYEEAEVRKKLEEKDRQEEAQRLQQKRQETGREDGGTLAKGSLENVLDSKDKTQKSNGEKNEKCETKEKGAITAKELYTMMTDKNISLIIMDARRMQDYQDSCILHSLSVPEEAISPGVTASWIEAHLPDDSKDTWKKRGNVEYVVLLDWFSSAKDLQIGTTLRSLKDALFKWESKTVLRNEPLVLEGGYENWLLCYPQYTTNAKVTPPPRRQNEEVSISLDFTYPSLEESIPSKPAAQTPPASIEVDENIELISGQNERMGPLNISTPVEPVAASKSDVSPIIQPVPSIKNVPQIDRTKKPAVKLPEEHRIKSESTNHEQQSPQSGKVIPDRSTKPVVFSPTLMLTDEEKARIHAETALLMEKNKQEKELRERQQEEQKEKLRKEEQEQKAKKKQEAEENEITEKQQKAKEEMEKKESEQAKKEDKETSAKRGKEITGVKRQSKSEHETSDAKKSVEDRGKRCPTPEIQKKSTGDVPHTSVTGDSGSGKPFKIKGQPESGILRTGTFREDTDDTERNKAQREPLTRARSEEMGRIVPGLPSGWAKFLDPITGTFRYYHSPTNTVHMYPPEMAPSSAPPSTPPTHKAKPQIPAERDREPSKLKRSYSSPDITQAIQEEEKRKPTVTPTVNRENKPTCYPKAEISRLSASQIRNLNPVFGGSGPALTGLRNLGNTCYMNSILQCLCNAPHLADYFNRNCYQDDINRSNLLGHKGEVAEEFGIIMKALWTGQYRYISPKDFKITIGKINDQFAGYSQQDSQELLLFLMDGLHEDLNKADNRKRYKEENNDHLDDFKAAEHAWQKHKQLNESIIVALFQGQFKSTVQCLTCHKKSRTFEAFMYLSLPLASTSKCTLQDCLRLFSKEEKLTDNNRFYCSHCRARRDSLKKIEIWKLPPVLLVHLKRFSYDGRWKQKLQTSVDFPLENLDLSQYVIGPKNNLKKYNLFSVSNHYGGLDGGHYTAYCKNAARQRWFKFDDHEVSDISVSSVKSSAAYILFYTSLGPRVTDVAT
Summary of the method: as §1

USP9X = USP9X (UniProt Q93008)
Summary of the method: as §1

UniProt O00487 = target: UniProt O00487
UniProt O00487, sequence (O00487 whole entry): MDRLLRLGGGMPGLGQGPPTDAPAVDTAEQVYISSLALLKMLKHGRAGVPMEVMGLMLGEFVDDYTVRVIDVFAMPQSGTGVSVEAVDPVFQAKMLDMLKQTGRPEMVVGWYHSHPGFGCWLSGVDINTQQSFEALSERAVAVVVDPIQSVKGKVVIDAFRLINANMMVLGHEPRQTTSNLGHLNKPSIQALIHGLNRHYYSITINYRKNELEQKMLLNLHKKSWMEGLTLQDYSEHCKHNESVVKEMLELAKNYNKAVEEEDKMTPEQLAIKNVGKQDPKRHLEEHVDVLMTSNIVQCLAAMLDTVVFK
Summary of the method: as §1

Measured: log2 ratio of Biotin-Ahx-Ub-VS probe labelling

Cc1ncc2c(n1)CCN(C(=O)CCl)C2
inactive: USP42 0.492 | USP46 -0.138 | USP47 0.296 | USP48 -0.0668 | USP5 -0.217 | USP54 -0.303 | USP7 -0.49 | USP8 -0.102 | USP9X -0.246 | UniProt O00487 0.0218
